The text below walks through data of the supplement of paper PMC6522484.

± gives the standard deviation of the averaged measurements.

Test [1] has as its system DLD1. In words: cell viability (CellTiter-Glo) relative to plate median (fraction of plate median); higher = more viable cells. The note with it: 5 µM; treatment time 24 h; reporter: 7TFP. Put shortly: (§1)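 For this screen, colorectal cancer cell lines carrying stable lentiviral TCF/Wnt firefly luciferase reporters, either 7TFP or TCF4/Wnt, were seeded into 384-well plates. A day's wait of 24 h preceded addition of library compounds at a final 5 µM, which stayed on the cells for 24 h. Firefly luciferase or CellTiterGlo luminescence, read on parallel plates, was normalised to the plate median per well, and the reported value is the mean of two independent replicates.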
On the technique in general: In ATP-based viability assays light output follows the ATP content of the culture.

The next test concerns HCT116. The test is described as above. The note with it: 5 µM; treatment time 24 h; reporter: TCF4/Wnt. Put shortly: as §1
In test [2] the test system is SW480. The test is described as above. To be noted: 5 µM; treatment time 24 h; reporter: 7TFP. Put shortly: as §1
Test [3] has as its system DLD1. In words: TCF/Wnt firefly luciferase reporter signal relative to plate median (fraction of plate median); higher = higher Wnt reporter signal. To be noted: 5 µM; treatment time 24 h; reporter: 7TFP. Put shortly: as §1
The subject of test [4] is SW480. Described as above. To be noted: 5 µM; treatment time 24 h; reporter: 7TFP. Put shortly:
as §1

As for `CCN(CC)C(=S)SSC(=S)N(CC)CC`, the cell viability worked out at 0.764 ± 0.14 with DLD1 [1], 0.504 ± 0.17 in the test on HCT116 and 0.938 ± 0.12 in the test with SW480 [2]. For the same compound, the “TCF/Wnt firefly luciferase reporter signal” value with DLD1 [3] is 1.02 ± 0.41; in the test with SW480 [4], 0.842 ± 0.043.
On to `Oc1ccc2c(c1)O[C@H](c1ccc(O)c(O)c1)[C@@H](O)C2`, for which the values for the cell viability in the test on DLD1 [1], in the test on HCT116 and in the test on SW480 [2] were 1.07 ± 0.014, 1.04 ± 0.028 and 1.05 ± 0.096, respectively. Besides, the “TCF/Wnt firefly luciferase reporter signal” value in the test with DLD1 [3] worked out at 0.926 ± 0.058; with SW480 [4], 0.9675 ± 0.005.
For the compound `CC[C@@H]1C(=O)OC[C@@H]1Cc1cncn1C`, the values for the cell viability with DLD1 [1], in the test with HCT116 and in the test with SW480 [2] were 1.015 ± 0.0071, 0.953 ± 0.067 and 0.992 ± 0.012, respectively. Besides, the “TCF/Wnt firefly luciferase reporter signal” value with DLD1 [3] came out at 1.18 ± 0.05; in the test on SW480 [4], 1.16 ± 0.16.
Take `C[C@]12CCC3c4ccc(OC(=O)c5ccccc5)cc4CCC3C1CCC2=O` (stereo not given in full): the cell viability with DLD1 [1] was determined as 1.05 ± 0.05; in the test on HCT116, 1.01 ± 0.021; in the test on SW480 [2] it was 0.991 ± 0.011. For the same compound, the “TCF/Wnt firefly luciferase reporter signal” value with DLD1 [3] came out at 0.978 ± 0.045; in the test with SW480 [4] it was 0.989 ± 0.058.
As to `C=C1C(=O)C[C@@H]2[C@@H]3CC[C@@H](C(=O)O)[C@@]12CC3(C)C` [Terrecyclic Acid A], the figures for the cell viability with DLD1 [1], with HCT116 and in the test with SW480 [2] were 0.873 ± 0.051, 0.919 ± 0.047 and 0.974 ± 0.022, respectively. Further, the “TCF/Wnt firefly luciferase reporter signal” value in the test on DLD1 [3] is 0.957 ± 0.1; in the test with SW480 [4], 0.961 ± 0.044.
`Nc1ccc(C(=O)O)c(O)c1`: the cell viability turned out to be 1.01 ± 0.021 with DLD1 [1], 1.06 ± 0.11 in the test on HCT116 and 0.989 ± 0.013 with SW480 [2]. Besides, the “TCF/Wnt firefly luciferase reporter signal” value in the test on DLD1 [3] amounted to 1.04 ± 0.057; with SW480 [4], 1.06 ± 0.1.
Turning to `CC(=O)O[C@@H]1CC2C(C)(C)C(=O)CC[C@]2(C)C2CC[C@]3(C)C(=CC(=O)O[C@H]3c3ccoc3)[C@@]21C` (stereo not given in full), the cell viability was 1.05 ± 0.12 with DLD1 [1], 1.06 ± 0.17 in the test on HCT116 and 1.07 ± 0.092 with SW480 [2]. For the same compound, the “TCF/Wnt firefly luciferase reporter signal” value in the test with DLD1 [3] was 1.06 ± 0.11; with SW480 [4], 0.949 ± 0.087.
`CC1=C(CC(=O)O)c2cc(F)ccc2/C1=C\c1ccc([S+](C)[O-])cc1` (stereo not given): the values for the cell viability with DLD1 [1], in the test with HCT116 and with SW480 [2] were 0.941 ± 0.028, 0.901 ± 0.018 and 0.949 ± 0.1, respectively. Also, the figures for the “TCF/Wnt firefly luciferase reporter signal” value with DLD1 [3] and with SW480 [4] were 1.03 ± 0.23 and 1.03 ± 0.12, respectively.
In the case of `CCC(=O)O[C@@H]1[C@@H](OC2C(C)/C=C/C(=O)OC(C)C(CO[C@@H]3O[C@H](C)[C@@H](OC(=O)CC)[C@@H](OC)[C@H]3OC)C3OC3/C=C/C(=O)C(C)(O)CC2C)O[C@@H](C)C[C@H]1OC` (stereo not given in full) [Chalcomycin B], the cell viability worked out at 1.04 ± 0.014 in the test on DLD1 [1], 1.06 ± 0.064 in the test on HCT116 and 1.11 ± 0.071 in the test on SW480 [2]. Moreover, the “TCF/Wnt firefly luciferase reporter signal” value in the test with DLD1 [3] worked out at 1.14 ± 0.12; in the test on SW480 [4] it was 0.972 ± 0.2.
Take `O=C(O)CCCCCCCC(=O)O`: the cell viability in the test with DLD1 [1] amounted to 1.01 ± 0.014; in the test on HCT116, 1.11 ± 0.11; in the test with SW480 [2] it was 1.09 ± 0.021. For the same compound, the “TCF/Wnt firefly luciferase reporter signal” value in the test on DLD1 [3] was 1.16 ± 0.13; with SW480 [4], 1.01 ± 0.084.
For the compound `CCCCOc1ccc(C(=O)CCN2CCCCC2)cc1`, the figures for the cell viability with DLD1 [1], with HCT116 and in the test with SW480 [2] were 0.832 ± 0.12, 0.87 ± 0.033 and 0.931 ± 0.045, respectively. Also, the “TCF/Wnt firefly luciferase reporter signal” value in the test on DLD1 [3] stood at 1.09 ± 0.23; in the test with SW480 [4], 1.17 ± 0.092.
In the case of `CC(CN1c2ccccc2Sc2ccccc21)N(C)C` (stereo not given), the cell viability in the test on DLD1 [1] came to 1.09 ± 0.05; in the test on HCT116, 1.1 ± 0.064; with SW480 [2], 1.08 ± 0.014. Moreover, the “TCF/Wnt firefly luciferase reporter signal” value in the test on DLD1 [3] was found to be 1.05 ± 0.15; with SW480 [4], 1.115 ± 0.0071.
Take `C#C[C@]1(OC(C)=O)CC[C@H]2[C@@H]3CCC4=CC(=NO)CC[C@@H]4[C@H]3CC[C@@]21CC` (mixture of isomers): the values for the cell viability with DLD1 [1], in the test with HCT116 and in the test with SW480 [2] were 1 ± 0.057, 1.025 ± 0.0071 and 0.98 ± 0.025, respectively. Moreover, the “TCF/Wnt firefly luciferase reporter signal” value in the test with DLD1 [3] was found to be 1.055 ± 0.0071; in the test on SW480 [4], 0.97 ± 0.04.
For the compound `C[C@]1(O)CC(=O)c2c(ccc3c2C(=O)c2cccc(O)c2C3=O)C1` [Tetrangomycin; Benzanthramycin; LL-AE-705-Y], the figures for the cell viability in the test with DLD1 [1], with HCT116 and in the test on SW480 [2] were 0.822 ± 0.019, 0.978 ± 0.14 and 1 ± 0.067, respectively. Further, the “TCF/Wnt firefly luciferase reporter signal” value in the test with DLD1 [3] came to 0.853 ± 0.065; in the test with SW480 [4] it was 1.01 ± 0.045.
